Among the data in ChEMBL document CHEMBL3433997, “St. Jude Leishmania screening dataset” (2016) are inhibition values, retold here.

Solute carrier family 2, facilitated glucose transporter member 1 (Homo sapiens), sequence (P11166 whole entry): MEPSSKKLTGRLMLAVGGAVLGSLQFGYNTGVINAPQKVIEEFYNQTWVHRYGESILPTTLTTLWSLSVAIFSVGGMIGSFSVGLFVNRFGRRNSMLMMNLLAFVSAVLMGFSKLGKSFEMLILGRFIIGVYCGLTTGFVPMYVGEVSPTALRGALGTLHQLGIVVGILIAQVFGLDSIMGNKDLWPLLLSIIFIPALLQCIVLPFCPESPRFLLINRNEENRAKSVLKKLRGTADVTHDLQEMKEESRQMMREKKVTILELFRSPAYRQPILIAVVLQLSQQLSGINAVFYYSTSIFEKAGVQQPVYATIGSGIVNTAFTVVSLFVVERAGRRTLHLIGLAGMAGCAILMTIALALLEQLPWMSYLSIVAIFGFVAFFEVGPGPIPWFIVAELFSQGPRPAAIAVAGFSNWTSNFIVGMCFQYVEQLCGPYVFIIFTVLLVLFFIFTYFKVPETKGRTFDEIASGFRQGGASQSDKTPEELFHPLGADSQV

The test has as its target Solute carrier family 2, facilitated glucose transporter member 1 (Homo sapiens) (UniProt P11166). Description: ST_JUDE_LEISH: Cytotoxicity at 2uM final concentration against transgenic Leishmania Mexicana promastigotes LmGLUT1 that are glucose transport deficient and complemented with the human glucose transporter GLUT1. Activity is measured by DNA content using SYBR green in vitro. In kind it is functional.
Regarding `Cc1cccc(-c2nn(-c3ccccc3)c3[nH]c(=O)c(CN4CCSCC4)cc23)c1`, the inhibition was -2.69%.
For `N#Cc1ccc(NC(=O)c2ccc(Cc3ccc4c(c3)CCN(C3CCC3)CC4)cn2)cc1` the value was 9.64%; for `CC1CN(Cc2ccc(-c3ccc(-c4nc5cc(F)ccc5[nH]4)cc3)cc2)CC(C)O1` (stereo not given), 6%; for `Cn1c(N)c(N=O)c(=O)[nH]c1=O`, 1.53%.
For `COc1ccc(CCN2CCC(NCc3cccc(N(C)C)c3)CC2)cc1` the value was -2.94%; for `Cc1[nH]c(C)c(-c2ccc(-c3ccccc3Cl)nc2)c(=O)c1Br`, 0.1%; for `COCCNCc1cccc(-c2ccc3nccc(Nc4cc(O)ccc4C)c3c2)c1`, 3.68%.
For `O=C(NCCCCN1CC=C(c2ccc3c(c2OCc2ccccc2)CCCC3)CC1)c1ccc(-c2ccc(C(F)(F)F)cc2)cc1` the value was -1.51%; for `CN1CCN(CC(=O)Nc2ccc(-c3cccc(-c4nc5cc(C(F)(F)F)ccc5[nH]4)c3)cc2)CC1`, 0.66%.
On to `CCc1cc(C(=O)c2cccc(C)c2)c(NC(=O)CN2CCN(C(=O)c3ccco3)CC2)s1`, for which the inhibition is 2.38%.
For `CC(C)COc1ccc(Cl)cc1Nc1nc(-c2nc3ccccc3[nH]2)cs1` the value was 2.76%; for `CCOC(=O)C1=C(C)NC2=C(C(=O)CC(C)(C)C2)C1c1ccc(Cl)cc1` (stereo not given), -1.57%; for `COc1ccc(C2CC(=O)C3=C(C2)NC(C)=C(C(=O)OC2CCCC2)C3c2ccc(O)cc2)cc1OC` (stereo not given), -0.48%.
For `Cc1ccc(-c2nc3cc(C(=O)NC4CCC(N5CCCc6ccc(C#N)cc6C5)CC4)ccc3[nH]2)cc1` (stereo not given) the value was -1.44%; for `O=C(/C=C/c1ccc(Cl)c(Cl)c1)N1CCC(CN2CCC(c3c[nH]c4cnccc34)CC2)CC1`, 4.52%.
For `COc1cc(-c2cc(-c3ccc(S(C)(=O)=O)cc3)cnc2N)ccc1O` the value was 6.13%; for `CCn1c(-c2nonc2N)nc2cnc(Oc3cccc(NC(=O)c4ccc(OCCN(C(C)C)C(C)C)cc4)c3)cc21`, 15.1%.
On to `O=C(Nc1cccc(CN2CCN(C(=O)c3cccc(Cl)c3)CC2)c1)c1ccco1`, for which the inhibition is -4.34%.
Turning to `CC1(C)N=C(N)N=C(N)N1OCCCOc1cc(Cl)c(Cl)cc1Cl`, the inhibition stood at 3.4%.
For `CCN(CC)CCN(Cc1ccc(-c2ccc(C(F)(F)F)cc2)cc1)C(=O)Cn1c(CCc2cccc(F)c2F)nc(=O)c2cc(C)ccc21` the value was 5.28%; for `CCN(CCCN1CCCCC1)c1cc(C)nc(Nc2ccc(C(F)(F)F)cc2)n1`, 3.6%; for `NCC1CCCN1Cc1cccc(-c2ccc(-c3nc4cc(C(F)(F)F)ccc4[nH]3)cc2)c1` (stereo not given), 0.06%.
Take `Cc1cc(C(=O)CN2C(=O)NC(C)(c3ccc4ccccc4c3)C2=O)c(C)n1Cc1ccco1` (stereo not given): the inhibition is -0.27%.
For `Cc1cccc2nc(-c3ccc(-c4cccc(CN5CCC(CCN6CCCCC6)CC5)c4)s3)[nH]c12` the value was -0.21%; for `COc1cc(C(=O)N2CCOC(CCN3CCc4c(c5ccccc5n4C)C3)(c3ccc(Cl)c(Cl)c3)C2)cc(OC)c1OC` (stereo not given), -0.35%; for `COc1cc(C2Nc3ccc4ccccc4c3C3=C2C(=O)CC(C)(C)C3)ccc1Oc1ccc([N+](=O)[O-])cc1C#N` (stereo not given), 4.18%.
As to `COc1ccc2nccc(N3CCC(CCNCc4cc5c(cn4)OCCO5)CC3)c2c1`, the inhibition was 7.15%.
Turning to `COc1nc(NCC(C)C)nc(Oc2ccc(=O)n(Cc3ccccc3)n2)n1`, the inhibition worked out at 1.73%.
For `O=C(Nc1cccc(F)c1)N1CCC(CN2CCOC(c3ccccc3)(c3ccccc3)C2)CC1` the value was 3.49%; for `CCN(c1cc(C)nc(Nc2ccc(Cl)cc2)n1)[C@H]1CCN(Cc2ccccc2)C1`, 9.15%.
Regarding `CS(=O)(=O)c1cccc(-c2cnc(N)c3cc(-c4ccc(F)cc4)ccc23)c1`, the inhibition is 2.85%.
For `Nc1n[nH]c(-c2ccccc2Nc2ccnc3cc(-c4nccs4)ccc23)n1` the value was 1.03%; for `CCn1cnc2c(N3CCCC3=O)cc(C(=O)N[C@@H](Cc3ccccc3)[C@H](O)CNC3CCCCC3)cc21`, 2%; for `Cc1cc(NC(=O)NCCN2CCC(NS(=O)(=O)c3ccc(Br)cc3)C2)c2ccccc2n1` (stereo not given), 4.43%.
As for `COc1ccc(NC(=O)CCNc2cc(C)nc(NCc3cccc(C)c3)n2)cc1`, the inhibition was -0.09%.
For `N#Cc1ccc(-c2ccc(C(=O)NCCCCN3CCC(c4ccc5c(c4OCc4ccccn4)CCCC5)CC3)cc2)cc1` the value was -0.71%; for `COc1ccc(-c2cccc(NC(=O)c3ccc(C#N)cc3)c2)cc1CN1CCCN(C)CC1`, 3.34%; for `Nc1nc(N)c2c(ccc3c2ccn3Cc2ccc(OCc3ccccc3)cc2)n1`, 2.4%.
Turning to `CC(C)(C)c1ccc(Cn2c(=N)n(CC(=O)c3ccc(-c4ccccc4)cc3)c3ccccc32)cc1`, the inhibition came out at 0.71%.
Turning to `CCc1c(C(=O)NC2CCC(N3CCC(c4ccccc4OC)CC3)CC2)[nH]c2ccc(Br)cc12` (stereo not given), the inhibition came out at 0.33%.
